Experimental findings from PubChem BioAssay (EPA / NIEHS) are described below.

In general, AC50 refers to the concentration at which the activity in the assay is half-maximal.

Test [1] in a line: ACEA_ER_80hr: ACEA Biosciences xCELLigence Real-Time Cell Analysis on Estrogen Receptor Agonism for Proliferation (AID 2282667; active means hit-call score of the fitted dose curve at least 0.9, where 1 is the maximum). The following applies: T47D proliferation, impedance (xCELLigence), 80 h. In outline: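 Impedance readout (RT-CES) of T47D proliferation at 80 h post-dose; gain of signal vs DMSO baseline. Compounds: 8 conc, 1:4 serial, top 100 uM final, ≤0.5% DMSO; biological duplicate.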

A short description of test [2]: ATG_CRE_CIS: Attagene CIS-FACTORIAL HepG2 Assay for human cAMP Responsive Element (CRE) binding protein 3 (AID 2282926). The following applies: HepG2 CRE cis-reporter, Attagene multiplexed mRNA; actives raise or lower the signal. In a few lines:
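Readout: fluorescently labelled reporter transcripts resolved by capillary electrophoresis after RT-PCR, taken 24 h post-dosing in transfected HepG2. Endogenous transcription factor activity drives each cis-element reporter; gain or loss of signal fitted relative to DMSO control.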

Test [3] addresses CCAAT/enhancer-binding protein beta (Homo sapiens) (UniProt P17676). The test can be described thus: ATG_C_EBP_CIS: Attagene CIS-FACTORIAL HepG2 Assay for human CCAAT/Enhancer Binding Protein (C/EBP) beta (AID 2282927). Particulars: HepG2 Attagene cis-factorial transcription factor reporter; actives raise or lower the signal. In outline: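 HepG2 transiently transfected with multiplexed reporter units under cis-regulatory promoters reporting endogenous C/EBPb activity. After 24 h exposure, reporter mRNA assayed by RT-PCR, fluorescent labelling, HpaI digestion and capillary electrophoresis; bidirectional fitting versus DMSO.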

A short description of test [4]: ATG_CMV_CIS: Attagene CIS-FACTORIAL HepG2 Assay for human CMV (Internal Marker) (AID 2282928).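 Further: endpoint acts as a background internal control marker rather than a target.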 The following applies: HepG2 CMV promoter reporter, transcription factor profiling; actives raise or lower the signal. In outline:
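24 h chemical treatment, HepG2 with transient multi-reporter transfection; RNA → oligo(dT) RT → PCR → 6-FAM extension → HpaI digest → CE fluorescence. Bidirectional fit, DMSO negative control.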

A short description of test [5]: ATG_DR4_LXR_CIS: Attagene CIS-FACTORIAL HepG2 Assay for human Liver X Receptor (LXR), DR4 submotif (AID 2282929). Particulars: HepG2 Attagene DR4 cis-reporter, mRNA transcription; actives raise or lower the signal. In a few lines:
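DR4 cis-reporter in HepG2, 24 h exposure. Detection: RT-PCR, 6-FAM labelling, CE fragment analysis. Endpoint fitted bidirectionally, DMSO = baseline.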

Test [6] has as its target Aryl hydrocarbon receptor (Homo sapiens) (UniProt P35869). Briefly: ATG_Ahr_CIS: Attagene CIS-FACTORIAL HepG2 Assay for human Aryl Hydrocarbon Receptor (Ahr) (AID 2282930). Particulars: HepG2 AhR cis-factorial reporter transcription; actives raise or lower the signal. In outline: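 HepG2 cells transiently transfected with cis-element-driven multiplexed reporter units; endogenous AhR activity read as reporter mRNA 24 h after dosing, via RT-PCR, 6-FAM labelling, HpaI digestion and capillary electrophoresis. Bidirectional fit relative to DMSO.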

Test [7] in a line: ATG_AP_1_CIS: Attagene CIS-FACTORIAL HepG2 Assay for human Activator Protein 1 (AP-1) (AID 2282931). Particulars: HepG2 Attagene cis-factorial AP-1 reporter mRNA; actives raise or lower the signal. In outline:
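Cis-regulated reporter units transiently expressed in HepG2 report endogenous transcription-factor activity. Signal: reporter mRNA at 24 h, via RT-PCR and fluorescent capillary electrophoresis. Endpoint derived by bidirectional fitting, DMSO as negative control.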

Test [8] is described as follows: ATG_AP_2_CIS: Attagene CIS-FACTORIAL HepG2 Assay for human Activator Protein 2 (AP-2) (AID 2282932). The following applies: HepG2 AP-2 cis-reporter, Attagene transcription factor profiling; actives raise or lower the signal. In a few lines: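 Liver-derived HepG2 line, cis-reporter system measuring endogenous factors; 24 h dosing; reporter mRNA detected by fluorescent RT-PCR and capillary electrophoresis.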

Test [9] in a line: ATG_BRE_CIS: Attagene CIS-FACTORIAL HepG2 Assay for human Bone Morphogenetic Protein (BMP) Response Element (BRE) (AID 2282933). Particulars: HepG2 BMP response element reporter, Attagene transcription factor profiling; actives raise or lower the signal. In a few lines: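 After a 24 h chemical treatment, transiently transfected HepG2 cells were lysed for RNA; reporter transcripts were quantified by fluorescent RT-PCR and capillary electrophoresis, normalised to DMSO.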

For test [10], the target named is Retinoic acid receptor alpha (Homo sapiens) (UniProt P10276). The test can be described thus: ATG_DR5_RAR_CIS: Attagene CIS-FACTORIAL HepG2 Assay for human Retinoic Acid Receptor Alpha (RARE), DR5 submotif (AID 2282934).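 On AC50: reporter responds to endogenous RAR alpha beta and gamma in HepG2 not RARA alone.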 Particulars: HepG2 Attagene cis-factorial RARE DR5 reporter, mRNA; actives raise or lower the signal. In a few lines:
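HepG2 cells transiently transfected with multiplexed reporter units; DR5 cis-element drives reporter through endogenous transcription factors. After 24 h dosing, reporter mRNA quantified by RT-PCR, fluorescent labeling, HpaI digestion and capillary electrophoresis; bidirectional fitting versus DMSO.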

Records with an inconclusive call do not appear. Activity calls are given as the source filed them. How the source made its calls, unless noted: active means hit-call score of the fitted dose curve at least 0.9, where 1 is the maximum; inactive means score below 0.9.

Sequence of CCAAT/enhancer-binding protein beta (Homo sapiens) (P17676 whole entry, looked up): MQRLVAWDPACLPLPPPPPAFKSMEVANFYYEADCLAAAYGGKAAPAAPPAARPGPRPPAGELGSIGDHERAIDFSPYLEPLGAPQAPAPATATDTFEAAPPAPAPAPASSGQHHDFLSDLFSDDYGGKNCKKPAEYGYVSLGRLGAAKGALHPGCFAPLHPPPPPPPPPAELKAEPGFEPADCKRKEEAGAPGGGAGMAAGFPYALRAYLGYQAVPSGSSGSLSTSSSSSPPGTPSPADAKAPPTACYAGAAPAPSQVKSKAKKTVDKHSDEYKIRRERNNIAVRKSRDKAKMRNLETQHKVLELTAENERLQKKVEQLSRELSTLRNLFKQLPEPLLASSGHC
Sequence of Retinoic acid receptor alpha (Homo sapiens) (P10276 whole entry, looked up): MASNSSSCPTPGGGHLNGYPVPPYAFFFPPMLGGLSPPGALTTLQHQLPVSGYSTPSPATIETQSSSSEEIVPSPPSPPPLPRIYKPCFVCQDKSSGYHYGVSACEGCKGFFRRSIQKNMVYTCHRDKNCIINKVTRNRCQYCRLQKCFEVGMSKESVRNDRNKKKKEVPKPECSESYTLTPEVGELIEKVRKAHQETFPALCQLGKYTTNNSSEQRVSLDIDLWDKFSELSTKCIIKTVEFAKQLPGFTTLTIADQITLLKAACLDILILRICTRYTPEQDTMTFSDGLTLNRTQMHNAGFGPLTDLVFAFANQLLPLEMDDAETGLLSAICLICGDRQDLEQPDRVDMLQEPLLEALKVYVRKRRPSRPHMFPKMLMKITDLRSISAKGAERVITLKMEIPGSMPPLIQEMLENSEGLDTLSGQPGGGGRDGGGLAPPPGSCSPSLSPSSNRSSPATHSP
Sequence of Aryl hydrocarbon receptor (Homo sapiens) (P35869 whole entry, looked up): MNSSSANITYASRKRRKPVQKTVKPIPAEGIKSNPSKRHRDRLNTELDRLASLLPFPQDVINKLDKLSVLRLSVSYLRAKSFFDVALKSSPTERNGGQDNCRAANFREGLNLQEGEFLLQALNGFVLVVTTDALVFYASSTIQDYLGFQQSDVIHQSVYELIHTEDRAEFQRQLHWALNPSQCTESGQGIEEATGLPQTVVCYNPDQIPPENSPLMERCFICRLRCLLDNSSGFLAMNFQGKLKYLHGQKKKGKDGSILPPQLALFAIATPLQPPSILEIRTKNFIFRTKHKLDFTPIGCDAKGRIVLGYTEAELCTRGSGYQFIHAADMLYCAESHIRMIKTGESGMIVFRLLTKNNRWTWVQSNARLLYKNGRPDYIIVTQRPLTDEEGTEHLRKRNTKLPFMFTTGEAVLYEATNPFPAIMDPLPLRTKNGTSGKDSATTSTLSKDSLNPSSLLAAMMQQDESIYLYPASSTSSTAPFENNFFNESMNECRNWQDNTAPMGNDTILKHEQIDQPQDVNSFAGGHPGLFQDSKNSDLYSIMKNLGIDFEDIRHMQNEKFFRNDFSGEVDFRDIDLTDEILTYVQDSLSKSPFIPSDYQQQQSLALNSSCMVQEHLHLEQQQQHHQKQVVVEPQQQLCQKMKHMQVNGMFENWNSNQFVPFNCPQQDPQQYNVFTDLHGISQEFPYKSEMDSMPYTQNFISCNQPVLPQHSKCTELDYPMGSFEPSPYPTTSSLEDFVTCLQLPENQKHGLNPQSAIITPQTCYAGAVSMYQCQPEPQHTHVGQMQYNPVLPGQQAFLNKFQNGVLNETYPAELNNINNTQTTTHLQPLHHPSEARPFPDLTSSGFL

As to `CCCCOCC(C)O` (stereo not given), the AC50 in test [1] is 0.129 µM (active). The result in test [2], in test [3], in test [4], in [5], in [6] and in test [7] was inactive. Moreover, the molecule was called inactive in test [8], in [9] and in test [10].

On to `C=C[Si](OCCOC)(OCCOC)OCCOC`, for which the molecule was classed as inactive in test [1], in [2], in test [3], in [4], in [5] and in test [6]. The result in [7], in [8], in [9] and in test [10] was inactive.

As for `c1ccc2sc(SSN3CCOCC3)nc2c1`, the molecule was called inactive in test [1], in test [3] and in test [9]. In addition, the AC50 in test [2] is 146 µM (active); in test [4] it was 64 µM (active); in test [5] it was 100 µM (active); in test [6], 3.45 µM (active); in test [7], 43.2 µM (active); in [8] it was 64.8 µM (active). For the same molecule, the AC50 in test [10] is 170 µM (active).

For `CC(C)CC(=O)OCc1ccccc1`, the outcome in test [1], in test [2], in test [3], in test [4], in [5] and in test [6] was inactive. For the same molecule, the molecule was called inactive in test [7], in [8], in test [9] and in test [10].

Regarding `N#CC1(N)CCCCC1`, the molecule was called inactive in test [1], in [2], in [3], in test [4], in test [5] and in test [6]. Moreover, the outcome in test [7], in test [8], in test [9] and in [10] was inactive.

Take `O=C(O)C(F)(F)C(F)(F)C(F)(F)C(F)(F)C(=O)O`: the molecule was classed as inactive in test [1], in [2], in test [3], in test [4], in [5] and in test [6]. In addition, the molecule was called inactive in test [7], in [8], in test [9] and in [10].

Take `CCC1(C)C(=O)N(Cl)C(=O)N1Cl` (stereo not given): the result in [1], in [4], in test [5], in test [6], in test [8] and in test [9] was inactive. Also, the result in [10] was inactive. The values for the AC50 in test [2], in test [3] and in [7] were 27.6 µM (active), 38.9 µM (active) and 67.4 µM (active), respectively.

Take `C=C[C@@]1(C)CC(=O)[C@]2(O)[C@@]3(C)[C@@H](O)CCC(C)(C)[C@@H]3[C@H](O)[C@H](OC(C)=O)[C@@]2(C)O1`: the AC50 is 2.59 µM (active) in test [1]; 3.45 µM (active) in [2]; 0.476 µM (active) in test [4]; 0.51 µM (active) in test [5]; 3.81 µM (active) in test [10]. In addition, the outcome in test [3], in test [6], in test [7], in test [8] and in test [9] was inactive.

Regarding `C=C(C)C(=O)OCC(O)COc1ccc(C(C)(C)c2ccc(OCC(O)COC(=O)C(=C)C)cc2)cc1` (stereo not given), the result in test [1], in [2], in [3], in test [4], in test [5] and in [6] was inactive. In addition, the result in [8] and in test [10] was inactive. The results for the AC50 in test [7] and in [9] were 63.7 µM (active) and 24.8 µM (active), respectively.

Regarding `CCOC(=O)/C=C\C(=O)OCC`, the molecule was called inactive in [1], in test [2], in test [3], in test [4], in [5] and in test [6]. The result in test [8], in test [9] and in test [10] was inactive. In test [7], the AC50 is 50.5 µM (active).

With `CCCCCOC(=O)CCCCC`, the call in test [1], in [2], in [3], in [4], in test [5] and in test [6] was inactive. Moreover, the call in [7], in [8], in [9] and in test [10] was inactive.

Consider `CCCCCC1=CCCC1=O`, for which, in test [1], the concentration at half-maximal activity (AC50) is 0.106 µM (active). Further, the outcome in [2], in test [3], in [4], in [5], in [6] and in test [7] was inactive. Moreover, the molecule was called inactive in [8], in [9] and in test [10].

For the molecule `CC(=O)C(C)C`, the outcome in test [1], in [2], in test [3], in test [4], in test [5] and in [6] was inactive. Besides, the molecule was classed as inactive in [7], in [8], in [9] and in test [10].

`Cc1c(O)cccc1O`: the molecule was classed as inactive in [1], in test [2], in test [3], in test [4], in test [5] and in test [7]. Besides, the call in test [8], in test [9] and in [10] was inactive. Moreover, the AC50 in test [6] is 37.8 µM (active).

For the molecule `O=S(=O)(O)c1ccc(Nc2nc(Nc3ccc(C=Cc4ccc(Nc5nc(Nc6ccc(S(=O)(=O)O)cc6)nc(N(CCO)CCO)n5)cc4S(=O)(=O)O)c(S(=O)(=O)O)c3)nc(N(CCO)CCO)n2)cc1`, the call in test [1], in test [2], in test [3], in test [4], in [5] and in [6] was inactive. Also, the result in test [7], in [8], in test [9] and in test [10] was inactive.

As for `O=C1CCCCCCCCCCC1`, the result in [1], in test [2], in test [3], in test [4], in [5] and in test [6] was inactive. Further, the call in test [7], in test [8], in [9] and in test [10] was inactive.

In the case of `CCCCC1CCC(=O)O1` (stereo not given), the molecule was classed as inactive in test [1], in test [2], in test [3], in [4], in [5] and in test [6]. The result in [7], in test [8], in test [9] and in test [10] was inactive.

With `CCCCC(C=O)CC` (stereo not given), the result in test [1], in test [2], in test [3], in [4], in test [5] and in [6] was inactive. The outcome in test [7], in test [8], in test [9] and in test [10] was inactive.
